For 40 compounds, Potency results are on record in PubChem BioAssay (Tox21).

Structures are written as SMILES. Results filed as inconclusive are left out. Entries that show only a call come without a potency. Active and inactive are the calls of the source. Calls come from the whole dose curve.
Potency is the fitted concentration of half-maximal effect.

Sequence of Acetylcholinesterase (Homo sapiens) (P22303 whole entry, looked up): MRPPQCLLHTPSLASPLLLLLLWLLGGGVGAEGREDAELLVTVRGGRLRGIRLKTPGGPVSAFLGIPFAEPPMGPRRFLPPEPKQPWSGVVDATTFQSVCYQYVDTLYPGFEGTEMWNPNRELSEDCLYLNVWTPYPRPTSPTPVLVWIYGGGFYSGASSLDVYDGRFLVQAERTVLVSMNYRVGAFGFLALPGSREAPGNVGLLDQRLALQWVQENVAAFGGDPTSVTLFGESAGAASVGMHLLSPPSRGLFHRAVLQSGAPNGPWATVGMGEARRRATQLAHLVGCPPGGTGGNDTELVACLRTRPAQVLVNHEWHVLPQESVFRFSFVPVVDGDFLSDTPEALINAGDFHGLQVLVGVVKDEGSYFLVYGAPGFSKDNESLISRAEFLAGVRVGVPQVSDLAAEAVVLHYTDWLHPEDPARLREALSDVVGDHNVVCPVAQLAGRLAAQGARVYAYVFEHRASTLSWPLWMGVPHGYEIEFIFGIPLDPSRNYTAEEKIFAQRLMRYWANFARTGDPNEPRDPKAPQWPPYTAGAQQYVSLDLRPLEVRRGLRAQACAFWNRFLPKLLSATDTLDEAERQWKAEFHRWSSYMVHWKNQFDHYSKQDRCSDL

The test concerns the target Acetylcholinesterase (Homo sapiens) (UniProt P22303). The experiment in a line: Acetylcholinesterase (AChE) small molecule antagonists: fluorescence cell-based qHTS assay (AID 1347398). Note: nearly all actives have a fitted effect of over 50% in size. Particulars: SH-SY5Y cells; Potency: AChE activity; outcome: AChE activity; series mostly up to 115 µM. From the text:
National Center for Advancing Translational Sciences [NCATS]
Division of Preclinical Innovation [DPI]
U.S. Environmental Protection Agency [EPA]
National Institutes of Environmental Health Sciences [NIEHS]
National Toxicology Program [NTP]
U.S. Food and Drug Administration [FDA]
Acetylcholinesterase (AChE) is the primary cholinesterase in the body that hydrolyzes a key neurotransmitter, acetylcholine. Inhibition of AChE activity can lead to neurotoxicity. Known inhibitors of AChE include organophosphorous pesticides (OP), chemical warfare agents, drugs, and various phytochemicals.
A homogenous cell-based assay using Amplitetrade mark Fluorimetric Acetylcholinesterase Assay Kit *Green Fluorescence* (AAT Bioquest, Sunnyvale, CA) was used to evaluate the chemicals in the Tox21 10K library that inhibit AChE activity. The assay uses Thiolite Green to quantify the thiocholine produced from the hydrolysis of acetylthiocholine by AChE from the SH-SY5Y cells. AChE can hydrolyze acetylthiocholine to create thiocholine. Thiolite Green is fluorescent when reacting with thiocholine. It has spectral properties similar to those of fluorescein. The fluorescence intensity of Thiolite Green is used to measure AChE activity. Its signal can be easily read by a fluorescence microplate reader at Ex/Em = 490/520 nm.
Tox21 Assay Protocol Summary:
For cell-based AChE assay, 2,000 SH-SY5Y cells in 4 uL/well were dispensed into black, clear-bottom 1536-well plates using a Multidrop Combi (Thermo Scientific) dispenser. The assay plates were incubated overnight at 37 C to allow cells to attach to the wells, followed by the transfer of 23 nL compound or DMSO (vehicle control) by a Pintool station (Wako Automation, CA). The plates were incubated for 30 min at 37 C and 5% CO2, followed by the addition of 4 uL of detection cocktail solution (ThioliteGreen, acetylthiocholine) into each well using Flying Reagent Dispenser (Beckman Coulter, CA) and then following 40 min incubation at room temperature. Fluorescent intensity (Ex/Em = 490/520 nm) was measured using an Envision plate reader (PerkinElmer, MA).
In general terms: qHTS replaces the single test concentration by a dilution series.
For `CC1(C)CC(=O)CC(C)(C)N1[O]`, the Potency entry is “inactive”.
The result for `CCCSP(=S)(OCC)Oc1ccc(SC)cc1` (stereo not given) reads “inactive”; that for `O=[N+]([O-])c1cc(Cl)c(Cl)cc1Cl`, “inactive”; that for `CCNC(=O)NC(=O)/C(C#N)=N/OC`, “inactive”.
Turning to `CCCCNC(=O)OCC#CI`, the Potency entry is “inactive”.
The result for `COP(=O)(OC)OC(Br)C(Cl)(Cl)Br` (stereo not given) reads “inactive”; that for `CN1C[C@H](C(=O)N[C@]2(C)O[C@@]3(O)[C@@H]4CCCN4C(=O)[C@H](Cc4ccccc4)N3C2=O)C=C2c3cccc4[nH]cc(c34)C[C@H]21`, 0.505 µM (active); that for `C1CS1`, “inactive”.
In the case of `Cc1cnc(C2=NC(C)(C(C)C)C(=O)N2)c(C(=O)O)c1` (stereo not given) it was “inactive”; in that of `FC(F)OC(F)(F)C(F)Cl` (stereo not given), “inactive”.
The result for `COC(=O)Cc1ccccc1` reads “inactive”.
As for `C=CCOCC1CO1` (stereo not given), the Potency result is “inactive”.
The result for `NP(N)(=O)NC(=O)c1ccc(F)cc1` reads “inactive”; that for `C1CCNCC1`, “inactive”.
Take `COCc1cnc(C2=NC(C)(C(C)C)C(=O)N2)c(C(=O)O)c1` (stereo not given): the Potency entry was “inactive”.
The result for `O=C(O)COc1cc(Cl)c(Cl)cc1Cl` reads “inactive”; that for `CN(C)c1ccc(N=O)cc1`, “inactive”.
On to `CCCCC(CC)CO[N+](=O)[O-]` (stereo not given), for which the Potency result is “inactive”.
The result for `CON(C)C(=O)Nc1ccc(Cl)cc1` reads “inactive”; that for `CC(Oc1cccc(Cl)c1)C(=O)O` (stereo not given), “inactive”; that for `O=S(=O)(c1ccccc1)c1ccccc1`, “inactive”.
For `CCCC[N+]1(C)[C@@H]2CC(OC(=O)[C@H](CO)c3ccccc3)C[C@H]1[C@@H]1O[C@@H]12` (stereo not given in full), the Potency entry is “inactive”.
The result for `CCOC(=O)c1cn2nc(OP(=S)(OCC)OCC)cc2nc1C` reads 39.9 µM (active); that for `CCCCCCCCCCCCN(C)C`, “inactive”.
The result for `CCN(C(C)=O)c1cccc(-c2ccnc3c(C#N)cnn23)c1` reads “inactive”; that for `C=CC(=O)OCC`, “inactive”.
In the case of `CCCCCCCCn1sccc1=O` it was “inactive”; in that of `Cc1nc(N(C)C)nc(OC(=O)N(C)C)c1C`, 11.2 µM (active); in that of `C[C@]12CC[C@H]3[C@@H](CCC4=CC(=O)CC[C@@H]43)[C@@H]1CC[C@@H]2OC(=O)CCc1ccccc1`, “inactive”.
As for `CC(C)(C)OOC(C)(C)CCC(C)(C)OOC(C)(C)C`, the Potency entry is “inactive”.
In the case of `CCCCOC(=O)CCC(=O)OCCCC` it was “inactive”; in that of `c1ccc2sc(SNC3CCCCC3)nc2c1`, “inactive”.
In the case of `NC(=O)CF` it was “inactive”; in that of `CC[N+]1(CCOC(=O)C(O)(c2ccccc2)c2ccccc2)CCCCC1`, “inactive”.
In the case of `O=S(=O)(Cl)Cl` it was “inactive”.
Turning to `FC(Cl)(Cl)C(F)(Cl)Cl`, the Potency entry was “inactive”.
The result for `O=C(O)C(F)(F)C(F)(F)C(F)(F)C(F)(F)C(F)(F)C(F)(F)C(F)(F)C(F)(F)F` reads “inactive”; that for `C=C(Cl)Cl`, “inactive”.
On to `CCCBr`, for which the Potency result was “inactive”.
In the case of `CC(Cc1ccccc1)NCc1ccccc1Cl` (stereo not given) it was “inactive”.
